Reference: PubChem BioAssay (NCATS)
A number with no mark means an inactive call. Activity calls are given as the source filed them. Calls come from the whole dose curve; as a rule, active = well fitted curve in the direction sought with a large enough effect; inconclusive = small, poorly fitted or top-dose-only effect, or another doubt; inactive = no such curve, though single readings can be large or run the other way.

What follows are molecules tested against Alpha-galactosidase (Coffea arabica) (UniProt Q42656) (assay: Counterscreen for Glucocerebrosidase Inhibitors: qHTS Assay for Coffee Bean alpha-Galactosidase at pH 4.5 (AID 957;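 note: plate controls were enzyme alone for no effect and no enzyme for full effect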)). Conditions: purified coffee bean alpha-galactosidase, fluorogenic substrate; series mostly up to 76.9 µM; activity change, negative = inhibition: at the top concentration.
Method in brief: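 AC50 values derive from Hill-equation modeling of concentration-response data, normalized to no-enzyme and full-activity controls. The pH 4.5 citrate assay used 2 nM coffee bean enzyme and 80 uM fluorogenic substrate for 20 min.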

Sequence of Alpha-galactosidase (Coffea arabica) (Q42656 whole entry, looked up): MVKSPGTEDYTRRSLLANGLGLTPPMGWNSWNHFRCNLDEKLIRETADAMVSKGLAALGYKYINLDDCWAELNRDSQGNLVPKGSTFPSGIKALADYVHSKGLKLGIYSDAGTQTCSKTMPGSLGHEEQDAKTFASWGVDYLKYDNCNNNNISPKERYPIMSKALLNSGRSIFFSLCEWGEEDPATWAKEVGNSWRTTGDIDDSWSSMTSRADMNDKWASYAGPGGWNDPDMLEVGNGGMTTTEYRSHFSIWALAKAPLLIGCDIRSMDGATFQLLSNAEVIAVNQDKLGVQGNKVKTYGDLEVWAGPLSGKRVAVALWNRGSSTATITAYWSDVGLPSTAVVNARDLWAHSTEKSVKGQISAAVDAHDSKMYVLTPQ

SMILES | activity change, negative = inhibition | outcome
Cn1c(=O)c2[nH]cnc2n(C)c1=O | -5.16% | 
C[C@H](CS)C(=O)N1CCC[C@H]1C(=O)O | 0.298% | 
CC(C)C(=O)c1c(C(C)C)nn2ccccc12 | 4.2% | 
CC(C)Cc1ccc(C(C)C(=O)O)cc1 (centres undefined) | -4.89% | 
CCn1nc(C(=O)O)c(=O)c2cc3c(cc21)OCO3 | 0.747% | 
CCN(CC)CCNC(=O)c1ccc(N)cc1 | 0.289% | 
CNCCC=C1c2ccccc2CCc2ccccc21 | 0.763% | 
Cc1scc2c1N(C(=O)CN1CCN(C)CC1)c1ccccc1NC2=O | -2.04% | 
Cc1nc2ccccn2c(=O)c1CCN1CCC(C(=O)c2ccc(F)cc2)CC1 | 2.78% | 
CNCCCC12CCC(c3ccccc31)c1ccccc12 | -5.49% | 
CC(C)NNC(=O)c1ccncc1 | 2.22% | 
Clc1cccc(Cl)c1NC1=NCCN1 | 0.541% | 
CCCCC/C=C\C/C=C\C/C=C\C/C=C\CCCC(=O)NCC(=O)O | -5.13% | 
CN1CCN(CCC=C2c3ccccc3Sc3ccc(S(=O)(=O)N(C)C)cc32)CC1 | 1.52% | 
C[N+](C)(C)CCCCCC[N+](C)(C)C |  | inactive
COc1cc(NS(C)(=O)=O)ccc1Nc1c2ccccc2nc2ccccc12 | 7.92% | 
CCO/C([O-])=N/c1c[n+](N2CCOCC2)no1 | -0.275% | 
FC(F)(F)c1ccccc1-n1ccnc1 | 0.208% | 
NCCCNCCSP(=O)(O)O | 1.99% | 
COc1cc(-c2ccc(=O)[nH]n2)ccc1OC(F)F | 2.39% | 
CN1[C@@H]2CC[C@H]1CC(OC(c1ccccc1)c1ccccc1)C2 (some centres undefined) | -4.01% | 
NC(N)=Nc1nc(CSCC/C(N)=N/S(N)(=O)=O)cs1 | -0.889% | 
CCN(CC)CCNC(=O)c1cc(S(C)(=O)=O)ccc1OC | -2.69% | 
NCCCCCC(=O)O | -2.51% | 
CN(C)C(=O)Oc1ccc[n+](C)c1 | 2.94% | 
CN(C)CCOC(=O)COc1ccc(Cl)cc1 | 0.0504% | 
CN1CCC[C@@H]1c1cccnc1 | -1.46% | 
O=c1c(-c2ccc(O)cc2)coc2cc(O)cc(O)c12 | 1.31% | 
Cc1ccc(Cl)c(Nc2ccccc2C(=O)O)c1Cl | 0.687% | 
